What all share (test): glycan array binding signal (z-score within array); higher = stronger binding
Common to all, as to details: glycan notation: IUPAC condensed, linker removed

Assay [1] deals with Neu5Ac(a2-3)Gal6S(b1-4)[Fuc(a1-3)]GlcNAc6S(b1-3)Gal(b1-4)Glc. Put shortly:
(§1)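 The Consortium for Functional Glycomics database supplied 3228 glycan arrays, of which those lacking an available protein sequence were dropped. The binding signal, a within-array Z-score, was averaged across arrays of the same protein sequence and across linkers. Negative scores can be read as non-binding.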

Assay [2] relates to Neu5Ac(a2-6)Gal(b1-4)GlcNAc(b1-2)Man(a1-3)[Neu5Ac(a2-6)Gal(b1-4)GlcNAc(b1-2)Man(a1-6)]Man(b1-4)GlcNAc(b1-4)GlcNAc. Put shortly:
as §1

The test system of assay [3] is Neu5Ac(a2-6)Gal(b1-4)GlcNAc(b1-2)Man(a1-3)[Neu5Gc(a2-6)Gal(b1-4)GlcNAc(b1-2)Man(a1-6)]Man(b1-4)GlcNAc(b1-4)GlcNAc. Put shortly: as §1
Assay [4] relates to Neu5Ac(a2-6)Gal(b1-4)GlcNAc(b1-2)[Neu5Ac(a2-3)Gal(b1-4)GlcNAc(b1-4)]Man(a1-3)[Neu5Ac(a2-3)Gal(b1-4)GlcNAc(b1-2)Man(a1-6)]Man(b1-4)GlcNAc(b1-4)GlcNAc. Put shortly: as §1
Assay [5] has as its system Neu5Ac(a2-6)Gal(b1-4)GlcNAc(b1-2)[Neu5Ac(a2-6)Gal(b1-4)GlcNAc(b1-6)]Man(a1-6)[Neu5Ac(a2-6)Gal(b1-4)GlcNAc(b1-2)Man(a1-3)][GlcNAc(b1-4)]Man(b1-4)GlcNAc(b1-4)GlcNAc. Summed up: as §1
For another assay, the system named is Neu5Ac(a2-3)GalNAc. Summed up:
as §1

In assay [6] the test system is Neu5Ac(a2-6)Gal(b1-4)GlcNAc(b1-2)Man(a1-6)[Gal(b1-4)GlcNAc(b1-2)Man(a1-3)]Man(b1-4)GlcNAc(b1-4)GlcNAc. Put shortly: as §1
In assay [7] the test system is Neu5Ac(a2-3)Gal6S(b1-4)GlcNAc. Put shortly:
as §1

For assay [8], the system named is Neu5Ac(a2-3)[GalNAc(b1-4)]Gal(b1-4)Glc. Summed up:
as §1

The test system of assay [9] is Neu5Ac(a2-3)[Neu5Ac(a2-6)]GalNAc. Summed up: as §1
Assay [10] concerns Neu5Ac(a2-6)Gal(b1-3)GlcNAc(b1-3)[Gal(b1-4)GlcNAc(b1-6)]Gal(b1-4)Glc. Put shortly:
as §1

Assay [11] has as its system Neu5Ac(a2-6)Gal(b1-4)GlcNAc(b1-2)Man(a1-3)[GlcNAc(b1-2)Man(b1-4)GlcNAc(b1-2)Man(a1-6)]Man(b1-4)GlcNAc(b1-4)GlcNAc. Put shortly:
as §1

The subject of assay [12] is Neu5Ac(a2-6)Gal(b1-4)GlcNAc(b1-3)Gal(b1-4)GlcNAc. Put shortly: as §1
For assay [13], the system named is Neu5Ac(a2-6)Gal(b1-4)GlcNAc(b1-3)GalNAc. Put shortly:
as §1

In assay [14] the test system is Neu5Ac(a2-6)Gal(b1-4)GlcNAc(b1-3)Gal(b1-3)GlcNAc. Put shortly: as §1
Assay [15] deals with Neu5Ac(a2-6)Gal(b1-4)GlcNAc(b1-2)Man(a1-6)Man(b1-4)GlcNAc(b1-4)GlcNAc. Put shortly:
as §1

The test system of assay [16] is Neu5Ac(a2-6)Gal(b1-4)GlcNAc(b1-3)Gal(b1-4)GlcNAc(b1-3)Gal(b1-4)GlcNAc(b1-2)Man(a1-3)[Neu5Ac(a2-6)Gal(b1-4)GlcNAc(b1-3)Gal(b1-4)GlcNAc(b1-3)Gal(b1-4)GlcNAc(b1-2)Man(a1-6)]GalNAc. Put shortly:
as §1

Assay [17] has as its system Neu5Ac(a2-6)Gal(b1-4)GlcNAc(b1-3)Gal(b1-4)GlcNAc(b1-6)[Gal(b1-3)]GalNAc. Put shortly:
as §1

Assay [18] relates to Neu5Ac(a2-6)Gal(b1-4)GlcNAc(b1-3)Gal(b1-4)[Fuc(a1-3)]GlcNAc(b1-3)Gal(b1-4)[Fuc(a1-3)]GlcNAc. Put shortly: as §1
For assay [19], the system named is Neu5Ac(a2-6)Gal(b1-4)GlcNAc(b1-2)Man(a1-3)[Neu5Ac(a2-6)Gal(b1-4)GlcNAc(b1-2)Man(a1-6)]Man(b1-4)GlcNAc(b1-4)[Fuc(a1-6)]GlcNAc. Summed up:
as §1

About 410 targets per protein were measured; listed, in parts, are those with the strongest signals and a random draw of the rest.

For the substance MIC3-MAR1b (Eimeria tenella), B6VCV4, the “glycan array binding signal (z-score)” value in assay [1] came out at 0.282; in assay [2], 4.75; in assay [3] it was 0.504; in assay [4] it was 2.99.

For AgI/IIC123-GFP (Streptococcus mutans), in assay [5], the “glycan array binding signal (z-score)” value was 3.72.

As for BambL (Burhholderia ambifaria), Q0B4G1, the “glycan array binding signal (z-score)” value was -0.313 in the assay with Neu5Ac(a2-3)GalNAc and -0.317 in assay [6].

With MIC3-MAR5 (Eimeria tenella), B6VCV4, the “glycan array binding signal (z-score)” value in assay [2] was 1.71.

For the substance “SpGH101 (Streptococcus pneumoniae), Q8DR60”, the “glycan array binding signal (z-score)” value in [7] was -0.178; in assay [8], -0.199; in [9], -0.195; in assay [10] it was -0.168; in assay [11], 0.015; in assay [12] it was -0.199. Also, the “glycan array binding signal (z-score)” value in [13] turned out to be 2.23.

Take LcI (Legionella pneumophila): the figures for the “glycan array binding signal (z-score)” value in assay [9] and in [14] were -0.437 and 0.02, respectively.

For the substance “SiiE (Salmonella typhimurium), A0A0H3NVH0”, the “glycan array binding signal (z-score)” value in [14] was determined as 2.56.

Take Epa22: the “glycan array binding signal (z-score)” value is -0.771 in [7]; -0.487 in assay [10]; 0.268 in [15]; 3.15 in assay [16]; 0.044 in [17].

As for “AgI/II Vhelical-GFP (Streptococcus mutans)”, the “glycan array binding signal (z-score)” value in assay [16] came out at 1.12; in [18] it was 1.26.

For Wza (Escherichia coli), P0A930, the “glycan array binding signal (z-score)” value was 0.652 in assay [10] and -0.578 in assay [19].

These data come from the supplement of paper PMC8728848.
